Experiment [1] in a line: NCI Yeast Anticancer Drug Screen. Data for the rad50 strain (AID 155).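 Also: 0% = growth of vehicle-only cultures of the same strain.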 To be noted: S. cerevisiae rad50 strain growth inhibition, stronger effect = higher value. The method, boiled down: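 Relative growth inhibition (compound vs vehicle) was measured in yeast with a defined repair-gene alteration.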
Experiment [2] in a line: NCI Yeast Anticancer Drug Screen. Data for the mec2-1 strain (AID 157). To be noted: S. cerevisiae mec2-1 strain, stronger effect = higher value. The gist of the method: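 Each compound was tested on mec2-1 yeast, a strain altered in DNA damage repair or cell cycle control. Growth inhibition is reported relative to vehicle.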
A short description of experiment [3]: NCI Yeast Anticancer Drug Screen. Data for the sgs1 mgt1 strain (AID 161).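 Also: 0% = growth of cultures given vehicle only.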 To be noted: S. cerevisiae sgs1 mgt1 strain, stronger effect = higher value. The method, boiled down:
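Inhibition of yeast growth, normalised to vehicle-treated controls, is reported for a strain bearing genetic alterations in DNA damage repair.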

Experiment [4] is described as follows: NCI Yeast Anticancer Drug Screen. Data for the cln2 rad14 strain (AID 165).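 Also: 0% = growth equal to vehicle treated cultures.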 To be noted: S. cerevisiae cln2 rad14 strain, stronger effect = higher value. The gist of the method: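 Test compounds were added to cln2 rad14 yeast cultures; inhibition of growth was then determined by comparison with vehicle treatment.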
The nature of experiment [5]: NCI Yeast Anticancer Drug Screen. Data for the bub3 strain (AID 167). To be noted: S. cerevisiae bub3 mutant strain, stronger effect = higher value. The method, boiled down: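 Screening used yeast with an engineered genetic alteration affecting cell cycle control. Compound-exposed cultures were compared with vehicle cultures, and reduced growth was taken as inhibition.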
A short description of experiment [6]: NCI Yeast Anticancer Drug Screen. Data for the mlh1 rad18 strain (AID 175). To be noted: S. cerevisiae mlh1 rad18 strain growth inhibition, stronger effect = higher value. The gist of the method: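 Inhibition values reflect reduced growth of mutant yeast versus vehicle-treated controls following compound exposure; the mutations affect DNA damage repair.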
Setting [7] is: at 5.0 µM (retest, dose inferred, filed as 0.5).
[8] abbreviates: at 50.0 µM (retest, dose inferred, filed as 5.0).

The panel holds about 79,000 compounds, 15% with a hit somewhere; the sample as a whole holds those more often. A number with no mark means an inactive call. Active and inactive are the calls of the source. Rule as the data show it: active = growth inhibition above about 70%; inactive = the rest.

Consider `Cn1c2nc(-[n+]3ccc(-c4ccccc4)cc3)nc-2c([O-])n(C)c1=O`, for which the growth inhibition is 3% in experiment [1] (setting [7]); 3% in experiment [1] (setting [8]); -7.35% in experiment [1] (at 50.0 µM); -3% in experiment [2] (setting [7]); 8% in experiment [2] (setting [8]); 2.95% in experiment [2] (at 50.0 µM). The growth inhibition in experiment [3] (setting [7]) is 1%; in experiment [3] (setting [8]) it was -4%; in experiment [3] (at 50.0 µM), 9.9%; in experiment [4] (setting [7]), -3%; in experiment [4] (setting [8]), 1%; in experiment [4] (at 50.0 µM) it was 72.3% (active). Further, the growth inhibition in experiment [5] (setting [7]) is -1%; in experiment [5] (setting [8]), -3%; in experiment [5] (at 50.0 µM) it was -2%; in experiment [6] (setting [7]), -1%; in experiment [6] (setting [8]), 16%; in experiment [6] (at 50.0 µM), -7.5%.

`CC12CCc3ccccc3C1=Nc1ccccc12` (stereo not given): the growth inhibition in experiment [1] (setting [7]) was -3%; in experiment [1] (setting [8]), 78% (active); in experiment [1] (at 50.0 µM) it was 78.7% (active); in experiment [2] (setting [7]), 2%; in experiment [2] (setting [8]), 89% (active); in experiment [2] (at 50.0 µM), 73.2% (active). Besides, the growth inhibition in experiment [3] (setting [7]) was 8%; in experiment [3] (setting [8]) it was 82% (active); in experiment [3] (at 50.0 µM) it was 58.2%; in experiment [4] (setting [7]), -12%; in experiment [4] (setting [8]) it was -20%; in experiment [4] (at 50.0 µM) it was -11.1%. Besides, the growth inhibition in experiment [5] (setting [7]) was 12%; in experiment [5] (setting [8]), 90% (active); in experiment [5] (at 50.0 µM) it was 88.7% (active); in experiment [6] (setting [7]) it was -3%; in experiment [6] (setting [8]) it was 72% (active); in experiment [6] (at 50.0 µM) it was 55.5%.

`OC(CN1CCC(c2ccccc2)CC1)c1ccc(Br)cc1` (stereo not given): the growth inhibition in experiment [1] (setting [7]) is 57%; in experiment [1] (setting [8]) it was 74% (active); in experiment [1] (at 50.0 µM) it was 87.7% (active); in experiment [2] (setting [7]), 32%; in experiment [2] (setting [8]), 53%; in experiment [2] (at 50.0 µM), 61.2%. Further, the growth inhibition in experiment [3] (setting [7]) was 66%; in experiment [3] (setting [8]), 64%; in experiment [3] (at 50.0 µM) it was 83.2% (active); in experiment [4] (setting [7]), 64%; in experiment [4] (setting [8]), 77% (active); in experiment [4] (at 50.0 µM), 76.8% (active). Also, the growth inhibition in experiment [5] (setting [7]) was 58%; in experiment [5] (setting [8]) it was 93% (active); in experiment [5] (at 50.0 µM), 82.7% (active); in experiment [6] (setting [7]), 80% (active); in experiment [6] (setting [8]), 91% (active); in experiment [6] (at 50.0 µM), 80.5% (active).

As for `CN(C)c1ccccc1CN1CCCN(Cc2ccccc2N(C)C)C1`, the growth inhibition in experiment [1] (setting [7]) was -4%; in experiment [1] (setting [8]) it was 7%; in experiment [1] (at 50.0 µM), 69.8%; in experiment [2] (setting [7]) it was 8%; in experiment [2] (setting [8]) it was 26%; in experiment [2] (at 50.0 µM) it was 50%. The growth inhibition in experiment [3] (setting [7]) was 1%; in experiment [3] (setting [8]) it was 35%; in experiment [3] (at 50.0 µM), 75.2% (active); in experiment [4] (setting [7]) it was 0%; in experiment [4] (setting [8]), 2%; in experiment [4] (at 50.0 µM) it was 4.45%. Further, the growth inhibition in experiment [5] (setting [7]) is 2%; in experiment [5] (setting [8]) it was 6%; in experiment [5] (at 50.0 µM) it was 1.5%; in experiment [6] (setting [7]), 18%; in experiment [6] (setting [8]), 35%; in experiment [6] (at 50.0 µM), 63.3%.

As to `CCc1cccc(C)c1NC(=O)/C(Cl)=C(\Cl)C(=O)O`, the growth inhibition in experiment [1] (setting [7]) is 67%; in experiment [1] (setting [8]) it was 99% (active); in experiment [1] (at 50.0 µM), 99.4% (active); in experiment [2] (setting [7]), 65%; in experiment [2] (setting [8]), 100% (active); in experiment [2] (at 50.0 µM) it was 99.5% (active). Moreover, the growth inhibition in experiment [3] (setting [7]) is 67%; in experiment [3] (setting [8]), 100% (active); in experiment [3] (at 50.0 µM), 99.7% (active); in experiment [4] (setting [7]) it was 54%; in experiment [4] (setting [8]), 99% (active); in experiment [4] (at 50.0 µM), 99.1% (active). The growth inhibition in experiment [5] (setting [7]) was 94% (active); in experiment [5] (setting [8]), 100% (active); in experiment [5] (at 50.0 µM) it was 99.5% (active); in experiment [6] (setting [7]), 53%; in experiment [6] (setting [8]) it was 100% (active); in experiment [6] (at 50.0 µM), 99.4% (active).

As for `O=C(C(=O)c1ccc(Cc2ccc(C(=O)C(=O)c3ccccc3)cc2)cc1)c1ccccc1`, the growth inhibition in experiment [1] (setting [7]) is -1%; in experiment [1] (setting [8]) it was -20%; in experiment [1] (at 50.0 µM), 6.45%; in experiment [2] (setting [7]) it was 0%; in experiment [2] (setting [8]), -4%; in experiment [2] (at 50.0 µM), 6.4%. Besides, the growth inhibition was 1% in experiment [3] (setting [7]); 1% in experiment [3] (setting [8]); -15.6% in experiment [3] (at 50.0 µM); 3% in experiment [4] (setting [7]); -17% in experiment [4] (setting [8]); 27.4% in experiment [4] (at 50.0 µM). Moreover, the growth inhibition was 2% in experiment [5] (setting [7]); -22% in experiment [5] (setting [8]); 0.8% in experiment [5] (at 50.0 µM); 2% in experiment [6] (setting [7]); -17% in experiment [6] (setting [8]); 12.2% in experiment [6] (at 50.0 µM).

On to `COc1ccccc1NC(c1ccccc1)c1ccc2cccnc2c1O` (stereo not given), for which the growth inhibition is 2% in experiment [1] (setting [7]); 50% in experiment [1] (setting [8]); 81.2% (active) in experiment [1] (at 50.0 µM); 3% in experiment [2] (setting [7]); 60% in experiment [2] (setting [8]); 49.2% in experiment [2] (at 50.0 µM). Besides, the growth inhibition in experiment [3] (setting [7]) is 7%; in experiment [3] (setting [8]), 45%; in experiment [3] (at 50.0 µM) it was 73.2% (active); in experiment [4] (setting [7]), -7%; in experiment [4] (setting [8]), -1%; in experiment [4] (at 50.0 µM) it was 15.2%. Moreover, the growth inhibition in experiment [5] (setting [7]) is -5%; in experiment [5] (setting [8]), 18%; in experiment [5] (at 50.0 µM), 2.9%; in experiment [6] (setting [7]) it was -23%; in experiment [6] (setting [8]) it was 44%; in experiment [6] (at 50.0 µM), 75% (active).

For `C=CCOCC(C)OC(=O)C(C)C` (stereo not given), the growth inhibition in experiment [1] (setting [7]) is -162%; in experiment [1] (setting [8]) it was -158%; in experiment [1] (at 50.0 µM), 55.7%; in experiment [2] (setting [7]) it was -46%; in experiment [2] (setting [8]), -52%; in experiment [2] (at 50.0 µM) it was -6.9%. The growth inhibition was -63% in experiment [3] (setting [7]); -63% in experiment [3] (setting [8]); 18.3% in experiment [3] (at 50.0 µM); -60% in experiment [4] (setting [7]); -62% in experiment [4] (setting [8]); 49% in experiment [4] (at 50.0 µM). In addition, the growth inhibition in experiment [5] (setting [7]) is -71%; in experiment [5] (setting [8]), -78%; in experiment [5] (at 50.0 µM), 11.8%; in experiment [6] (setting [7]), -140%; in experiment [6] (setting [8]) it was -117%; in experiment [6] (at 50.0 µM), 63.2%.

Take `CC1(C)CC(=O)C(c2ccccc2[N+](=O)[O-])=C(O)C1`: the growth inhibition was 4% in experiment [1] (setting [7]); 6% in experiment [1] (setting [8]); 99.6% (active) in experiment [1] (at 50.0 µM); 11% in experiment [2] (setting [7]); 20% in experiment [2] (setting [8]); 99.3% (active) in experiment [2] (at 50.0 µM). Further, the growth inhibition was 4% in experiment [3] (setting [7]); 8% in experiment [3] (setting [8]); 69.6% in experiment [3] (at 50.0 µM); 5% in experiment [4] (setting [7]); 24% in experiment [4] (setting [8]); 90.3% (active) in experiment [4] (at 50.0 µM). For the same compound, the growth inhibition in experiment [5] (setting [7]) is -6%; in experiment [5] (setting [8]), -1%; in experiment [5] (at 50.0 µM), 98.3% (active); in experiment [6] (setting [7]) it was -2%; in experiment [6] (setting [8]) it was 7%; in experiment [6] (at 50.0 µM), 99.2% (active).

As for `Clc1ccccc1/C=C/c1ccccn1`, the growth inhibition was -8% in experiment [1] (setting [7]); 4% in experiment [1] (setting [8]); 41.2% in experiment [1] (at 50.0 µM); -6% in experiment [2] (setting [7]); -16% in experiment [2] (setting [8]); 30.7% in experiment [2] (at 50.0 µM). The growth inhibition in experiment [3] (setting [7]) is -8%; in experiment [3] (setting [8]), 1%; in experiment [3] (at 50.0 µM), 74.7% (active); in experiment [4] (setting [7]), -9%; in experiment [4] (setting [8]), -16%; in experiment [4] (at 50.0 µM), 16.2%. Besides, the growth inhibition in experiment [5] (setting [7]) was -3%; in experiment [5] (setting [8]), 30%; in experiment [5] (at 50.0 µM) it was 67.5%; in experiment [6] (setting [7]), -7%; in experiment [6] (setting [8]) it was -6%; in experiment [6] (at 50.0 µM), 71.8% (active).

Source of the values: PubChem BioAssay (NCI).
